Results from the supplement of paper PMC11732987, “Enantioselective OTUD7B fragment discovery through chemoproteomics screening and high-throughput optimisation” (Communications Chemistry, 2025).

Tests used:
Assay in all cases: log2 ratio of Biotin-Ahx-Ub-VS probe labelling (fragment/DMSO); higher = less target engagement (more negative = stronger competition), active = hit call of the paper (q ≤ 0.05, log2 ratio ≤ -1)
Settings in all cases: compound concentration: 200 uM; treatment time: 3 h
ALG13 = target: T1, ALG13 (UniProt Q9NP73)
T1 sequence (whole entry): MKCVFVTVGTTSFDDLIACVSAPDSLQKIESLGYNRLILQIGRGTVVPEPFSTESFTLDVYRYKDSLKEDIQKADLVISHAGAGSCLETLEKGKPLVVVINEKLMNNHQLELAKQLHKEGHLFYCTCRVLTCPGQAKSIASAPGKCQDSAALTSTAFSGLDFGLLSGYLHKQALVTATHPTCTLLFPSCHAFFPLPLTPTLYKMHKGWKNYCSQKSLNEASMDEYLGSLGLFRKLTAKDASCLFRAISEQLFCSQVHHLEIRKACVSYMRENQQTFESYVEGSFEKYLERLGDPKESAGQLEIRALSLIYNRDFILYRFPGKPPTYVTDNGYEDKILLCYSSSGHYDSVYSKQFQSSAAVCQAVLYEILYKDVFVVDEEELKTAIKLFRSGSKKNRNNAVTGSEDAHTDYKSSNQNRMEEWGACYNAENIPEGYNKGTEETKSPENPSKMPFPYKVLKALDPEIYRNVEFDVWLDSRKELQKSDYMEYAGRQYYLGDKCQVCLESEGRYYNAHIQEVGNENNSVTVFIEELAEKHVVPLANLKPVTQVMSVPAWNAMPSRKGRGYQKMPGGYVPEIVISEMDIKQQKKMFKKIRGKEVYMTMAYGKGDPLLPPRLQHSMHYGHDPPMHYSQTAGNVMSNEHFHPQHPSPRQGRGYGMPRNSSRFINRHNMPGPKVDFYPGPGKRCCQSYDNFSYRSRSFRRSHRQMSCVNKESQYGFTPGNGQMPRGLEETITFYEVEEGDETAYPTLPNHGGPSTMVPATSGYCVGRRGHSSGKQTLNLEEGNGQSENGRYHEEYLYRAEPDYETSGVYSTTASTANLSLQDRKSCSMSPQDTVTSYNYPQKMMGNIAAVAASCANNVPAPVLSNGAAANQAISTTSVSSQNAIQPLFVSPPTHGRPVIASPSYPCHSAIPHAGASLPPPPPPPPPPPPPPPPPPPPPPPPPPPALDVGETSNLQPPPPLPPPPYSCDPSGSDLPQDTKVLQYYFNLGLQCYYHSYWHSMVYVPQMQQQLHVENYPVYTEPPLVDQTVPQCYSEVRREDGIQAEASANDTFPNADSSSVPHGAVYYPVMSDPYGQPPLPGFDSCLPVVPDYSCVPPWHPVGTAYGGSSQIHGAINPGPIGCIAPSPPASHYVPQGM
How it was run: (§1)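 Lysate from HEK293T cells, 495 µg per sample in Tris/CHAPS/IGEPAL buffer with protease inhibitors, was treated for 3 h in triplicate with fragment at 200 µM or vehicle. Biotin-Ahx-Ub-VS was next added at 0.5 µM final for 1 h. The labelled DUBs were enriched with NeutrAvidin, digested with LysC and trypsin, and run by diaPASEF LC-MS/MS, with values given as average log2 fragment/vehicle ratios by unpaired t-test on global-median-normalised Spectronaut quantities of proteins with ≥2 unique peptides.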

ATXN3 = ATXN3 (UniProt P54252)
Sequence of ATXN3 (P54252 whole entry): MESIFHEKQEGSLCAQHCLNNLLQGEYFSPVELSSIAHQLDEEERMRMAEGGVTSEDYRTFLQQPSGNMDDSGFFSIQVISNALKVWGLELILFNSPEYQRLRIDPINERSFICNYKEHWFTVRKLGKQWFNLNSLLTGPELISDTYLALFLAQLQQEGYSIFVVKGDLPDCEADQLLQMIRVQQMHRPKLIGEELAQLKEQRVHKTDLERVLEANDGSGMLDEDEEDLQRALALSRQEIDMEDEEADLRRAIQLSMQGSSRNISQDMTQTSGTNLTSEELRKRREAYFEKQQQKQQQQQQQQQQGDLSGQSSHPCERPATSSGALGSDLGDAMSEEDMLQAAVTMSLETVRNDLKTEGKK
How it was run: as §1

BAP1 = target: T2, BAP1 (UniProt Q92560)
T2 sequence (whole entry): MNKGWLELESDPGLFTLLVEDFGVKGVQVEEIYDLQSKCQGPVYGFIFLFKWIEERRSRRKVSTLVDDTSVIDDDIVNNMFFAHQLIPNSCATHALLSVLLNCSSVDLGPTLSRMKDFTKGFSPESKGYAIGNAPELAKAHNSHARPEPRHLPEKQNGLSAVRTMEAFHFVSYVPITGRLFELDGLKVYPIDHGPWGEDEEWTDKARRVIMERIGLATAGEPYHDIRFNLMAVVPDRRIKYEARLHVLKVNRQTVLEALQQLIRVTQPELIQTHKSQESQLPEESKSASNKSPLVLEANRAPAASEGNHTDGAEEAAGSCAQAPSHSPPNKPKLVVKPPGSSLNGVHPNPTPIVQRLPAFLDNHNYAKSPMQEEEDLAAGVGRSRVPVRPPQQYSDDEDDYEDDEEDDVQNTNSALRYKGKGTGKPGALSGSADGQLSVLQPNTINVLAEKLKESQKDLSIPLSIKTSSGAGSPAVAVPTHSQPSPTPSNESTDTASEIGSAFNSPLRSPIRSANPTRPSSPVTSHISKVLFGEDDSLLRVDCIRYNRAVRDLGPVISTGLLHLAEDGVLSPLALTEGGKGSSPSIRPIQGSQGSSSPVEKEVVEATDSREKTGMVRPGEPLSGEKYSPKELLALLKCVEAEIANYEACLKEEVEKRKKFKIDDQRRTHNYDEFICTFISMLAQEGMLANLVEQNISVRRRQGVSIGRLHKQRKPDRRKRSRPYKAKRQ
How it was run: as §1

EIF3F = EIF3F (UniProt O00303)
Sequence of EIF3F (O00303 whole entry): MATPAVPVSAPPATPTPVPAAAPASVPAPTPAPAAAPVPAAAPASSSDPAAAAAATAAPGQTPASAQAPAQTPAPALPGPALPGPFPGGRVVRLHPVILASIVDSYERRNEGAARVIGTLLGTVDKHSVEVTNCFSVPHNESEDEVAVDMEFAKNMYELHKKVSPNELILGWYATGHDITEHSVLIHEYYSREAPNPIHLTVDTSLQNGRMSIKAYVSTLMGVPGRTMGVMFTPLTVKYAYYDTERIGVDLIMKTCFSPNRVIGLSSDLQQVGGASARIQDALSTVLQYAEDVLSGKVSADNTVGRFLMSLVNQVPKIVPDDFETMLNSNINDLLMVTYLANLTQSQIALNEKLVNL
How it was run: as §1

EIF3H = EIF3H (UniProt O15372)
Sequence of EIF3H (O15372 whole entry): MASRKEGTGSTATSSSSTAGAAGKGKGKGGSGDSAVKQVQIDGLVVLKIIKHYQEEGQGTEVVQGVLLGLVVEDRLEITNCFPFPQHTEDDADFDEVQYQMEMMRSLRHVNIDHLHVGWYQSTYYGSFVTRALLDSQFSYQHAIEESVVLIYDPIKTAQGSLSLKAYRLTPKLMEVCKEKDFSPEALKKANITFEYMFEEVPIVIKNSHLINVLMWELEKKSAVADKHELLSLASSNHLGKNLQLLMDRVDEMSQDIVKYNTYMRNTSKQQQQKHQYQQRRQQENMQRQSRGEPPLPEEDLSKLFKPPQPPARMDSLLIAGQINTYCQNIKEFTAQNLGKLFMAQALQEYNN
How it was run: as §1

FAM105A = target: T3, FAM105A (UniProt Q9NUU6)
T3 sequence (whole entry): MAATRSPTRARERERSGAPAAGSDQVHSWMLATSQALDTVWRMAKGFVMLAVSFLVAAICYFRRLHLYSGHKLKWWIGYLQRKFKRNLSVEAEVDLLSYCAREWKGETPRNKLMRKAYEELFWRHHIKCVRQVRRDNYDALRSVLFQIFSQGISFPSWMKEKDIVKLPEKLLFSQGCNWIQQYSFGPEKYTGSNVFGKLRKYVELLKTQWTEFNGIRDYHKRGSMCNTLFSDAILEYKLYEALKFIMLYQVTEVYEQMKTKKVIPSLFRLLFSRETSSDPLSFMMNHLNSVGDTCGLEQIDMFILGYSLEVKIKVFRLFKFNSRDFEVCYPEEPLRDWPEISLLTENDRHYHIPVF
How it was run: as §1

OTUB1 = OTUB1 (UniProt Q96FW1)
Sequence of OTUB1 (Q96FW1 whole entry): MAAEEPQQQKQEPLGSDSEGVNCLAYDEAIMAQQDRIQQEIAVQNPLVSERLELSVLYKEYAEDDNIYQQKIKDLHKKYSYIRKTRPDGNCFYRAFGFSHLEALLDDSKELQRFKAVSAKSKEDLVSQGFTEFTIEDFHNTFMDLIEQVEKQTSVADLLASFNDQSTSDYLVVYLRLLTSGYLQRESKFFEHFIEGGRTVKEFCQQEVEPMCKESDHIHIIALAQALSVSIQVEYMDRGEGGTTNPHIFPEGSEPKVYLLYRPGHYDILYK
How it was run: as §1

OTUD4 = target: T4, OTUD4 (UniProt Q01804)
T4 sequence (whole entry): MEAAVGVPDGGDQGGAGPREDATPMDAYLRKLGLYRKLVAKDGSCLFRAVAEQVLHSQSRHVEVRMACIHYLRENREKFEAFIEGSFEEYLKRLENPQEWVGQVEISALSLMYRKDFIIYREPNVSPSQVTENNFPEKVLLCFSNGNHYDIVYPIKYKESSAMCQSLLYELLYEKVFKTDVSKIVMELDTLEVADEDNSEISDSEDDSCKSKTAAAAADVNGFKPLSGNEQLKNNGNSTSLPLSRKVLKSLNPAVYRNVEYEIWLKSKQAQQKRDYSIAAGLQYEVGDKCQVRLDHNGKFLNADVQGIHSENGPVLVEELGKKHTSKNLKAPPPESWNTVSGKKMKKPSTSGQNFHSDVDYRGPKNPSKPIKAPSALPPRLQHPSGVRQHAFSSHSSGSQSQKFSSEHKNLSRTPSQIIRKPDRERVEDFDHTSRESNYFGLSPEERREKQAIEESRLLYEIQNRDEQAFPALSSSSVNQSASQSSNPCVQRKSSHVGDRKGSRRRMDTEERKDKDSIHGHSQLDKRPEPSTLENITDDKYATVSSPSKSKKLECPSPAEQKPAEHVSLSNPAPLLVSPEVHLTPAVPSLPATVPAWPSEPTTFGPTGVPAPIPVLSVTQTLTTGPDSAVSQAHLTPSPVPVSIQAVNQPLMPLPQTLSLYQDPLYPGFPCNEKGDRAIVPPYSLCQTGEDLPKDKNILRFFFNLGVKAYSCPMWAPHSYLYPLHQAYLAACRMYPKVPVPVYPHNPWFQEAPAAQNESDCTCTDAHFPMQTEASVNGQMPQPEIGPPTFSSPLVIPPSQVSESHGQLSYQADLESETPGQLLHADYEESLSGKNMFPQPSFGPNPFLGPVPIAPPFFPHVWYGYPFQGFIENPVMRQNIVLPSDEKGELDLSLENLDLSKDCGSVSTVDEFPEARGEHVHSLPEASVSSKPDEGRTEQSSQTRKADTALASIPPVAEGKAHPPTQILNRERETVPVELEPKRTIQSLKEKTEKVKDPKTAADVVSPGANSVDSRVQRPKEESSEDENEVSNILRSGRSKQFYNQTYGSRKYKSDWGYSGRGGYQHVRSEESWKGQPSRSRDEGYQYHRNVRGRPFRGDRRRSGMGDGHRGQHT
How it was run: as §1

OTUD5 = target: T5, OTUD5 (UniProt Q96G74)
T5 sequence (whole entry): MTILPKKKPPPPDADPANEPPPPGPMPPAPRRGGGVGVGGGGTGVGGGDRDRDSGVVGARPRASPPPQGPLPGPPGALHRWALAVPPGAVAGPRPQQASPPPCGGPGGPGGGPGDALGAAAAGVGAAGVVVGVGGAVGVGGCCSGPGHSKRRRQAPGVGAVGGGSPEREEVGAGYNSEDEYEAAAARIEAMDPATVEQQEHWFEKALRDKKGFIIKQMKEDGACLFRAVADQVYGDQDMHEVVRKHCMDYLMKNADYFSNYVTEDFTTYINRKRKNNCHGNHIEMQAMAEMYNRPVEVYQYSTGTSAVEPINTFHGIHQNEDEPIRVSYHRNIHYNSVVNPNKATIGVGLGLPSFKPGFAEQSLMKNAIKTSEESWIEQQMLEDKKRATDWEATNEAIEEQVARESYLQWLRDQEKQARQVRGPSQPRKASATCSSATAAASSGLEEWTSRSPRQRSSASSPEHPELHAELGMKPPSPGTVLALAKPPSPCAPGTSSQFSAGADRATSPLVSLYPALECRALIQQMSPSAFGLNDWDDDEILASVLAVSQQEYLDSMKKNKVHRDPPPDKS
How it was run: as §1

Measured: log2 ratio of Biotin-Ahx-Ub-VS probe labelling

O=C(CN1CCN(C(=O)CCl)CC1)Nc1cccc(F)c1
inactive: ALG13 -0.606 | ATXN3 -0.412 | BAP1 -0.967 | EIF3F -0.00546 | EIF3H 0.149 | FAM105A 0.21 | OTUB1 -0.291 | OTUD4 -0.422 | OTUD5 -0.511
